# Laboratory results as given in PubChem BioAssay (EPA / NIEHS).
# Results filed as inconclusive are left out. Active and inactive are the calls of the source. Rule for the calls, unless noted: active = hit-call score of the fitted dose curve at least 0.9, where 1 is the maximum; inconclusive = response in the unintended direction; inactive = score below 0.9.
# Key:
# [1] = tested on: Sodium/Iodide Symporter (NIS), SLC5A5 (gene 6528); assay: CPHEA_Stoker_NIS_Inhibition_RAIU: CPHEA's Radioactive Iodide Uptake (RAIU) Assay for Sodium/Iodide Symporter (NIS) Inhibition, Stoker and Laws Labs (AID 2283841)
# Outline: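 Test chemicals, six concentrations from 0.001 to 100uM in 0.5% DMSO, were co-incubated with carrier-free 125I (final 329pM) on hNIS-HEK293T-EPA monolayers in pH 7.4 HEPES-buffered HBSS. Plates stood 2 hours at room temperature, then were washed cold and counted.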
# [2] = CPHEA_Stoker_NIS_Cytotoxicity: Cytotoxicity Assessment for CPHEA's Radioactive Iodide Uptake (RAIU) Assay for Sodium/Iodide Symporter (NIS) Inhibition, Stoker and Laws Labs (AID 2283897);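 for AC50: active means loss of ATP signal versus DMSO meaning cytotoxicity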
# Outline: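 Viability in hNIS-HEK293T-EPA cells is scored as a drop in luciferase-detected ATP following 2-hour room-temperature exposure (0.001–100uM; triplicate wells, three cell passages), with DMSO as negative control.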
# [3] = ATG_XTT_Cytotoxicity_XSP2: Cytotoxicity Assessment in the Attagene TRANS-FACTORIAL Multi-Species (XSP2) HepG2 Assay (AID 2283837)
# Outline: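 XTT-based cell number read-out in human HepG2 liver cells carrying transfected reporter units, measured 24 h after chemical dosing. Activity is signal loss versus DMSO baseline.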
# [4] = biological target: human Thyroid hormone Receptor alpha (TRa), THRA (gene 7067) (UniProt P10827); assay: ATG_hTRa_XSP2: Attagene TRANS-FACTORIAL Multi-Species (XSP2) HepG2 Assay for human Thyroid hormone Receptor alpha (TRa) (AID 2283838)
# human Thyroid hormone Receptor alpha (TRa), THRA (gene 7067), sequence (P10827 whole entry, looked up, the tested form may be a part): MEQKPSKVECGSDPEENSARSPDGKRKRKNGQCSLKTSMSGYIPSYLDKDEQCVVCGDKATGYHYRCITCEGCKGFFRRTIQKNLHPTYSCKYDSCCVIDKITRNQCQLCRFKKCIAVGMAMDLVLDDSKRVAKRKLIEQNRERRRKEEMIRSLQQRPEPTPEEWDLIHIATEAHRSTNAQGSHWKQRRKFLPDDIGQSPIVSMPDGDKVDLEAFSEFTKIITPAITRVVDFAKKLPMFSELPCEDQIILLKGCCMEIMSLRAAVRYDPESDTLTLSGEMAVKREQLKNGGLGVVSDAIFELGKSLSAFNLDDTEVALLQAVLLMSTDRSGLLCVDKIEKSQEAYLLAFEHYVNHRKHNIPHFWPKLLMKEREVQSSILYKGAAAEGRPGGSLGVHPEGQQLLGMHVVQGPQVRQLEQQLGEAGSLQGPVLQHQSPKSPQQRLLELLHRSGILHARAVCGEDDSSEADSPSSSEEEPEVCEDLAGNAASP
# Outline: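 Gain-of-signal in reporter mRNA, relative to DMSO, after 24 h dosing of transfected HepG2; quantitation by RT-PCR fragment analysis on capillary electrophoresis.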
# [5] = biological target: human Thyroid hormone Receptor beta (TRb), THRB (gene 7068) (UniProt P10828); assay: ATG_hTRb_XSP2: Attagene TRANS-FACTORIAL Multi-Species (XSP2) HepG2 Assay for human Thyroid hormone Receptor beta (TRb) (AID 2283840);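 note: actives raise reporter mRNA so potency reflects agonist-like gain of signal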
# human Thyroid hormone Receptor beta (TRb), THRB (gene 7068), sequence (P10828 whole entry, looked up, the tested form may be a part): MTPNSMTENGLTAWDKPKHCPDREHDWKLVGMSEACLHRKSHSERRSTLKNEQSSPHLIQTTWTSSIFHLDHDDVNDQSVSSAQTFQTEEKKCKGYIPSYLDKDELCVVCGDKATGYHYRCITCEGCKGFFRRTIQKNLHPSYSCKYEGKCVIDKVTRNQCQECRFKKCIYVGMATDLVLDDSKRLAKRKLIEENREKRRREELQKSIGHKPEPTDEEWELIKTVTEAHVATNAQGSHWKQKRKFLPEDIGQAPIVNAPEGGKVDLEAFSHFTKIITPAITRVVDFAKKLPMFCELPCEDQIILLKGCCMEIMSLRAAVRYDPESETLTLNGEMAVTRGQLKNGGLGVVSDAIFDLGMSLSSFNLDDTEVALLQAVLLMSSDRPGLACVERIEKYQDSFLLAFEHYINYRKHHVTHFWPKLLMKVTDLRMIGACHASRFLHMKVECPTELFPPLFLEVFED
# Outline: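 Read-out: reporter mRNA induction (RT-PCR, 6-FAM labeling, capillary electrophoresis), gain-of-signal relative to DMSO baseline. Transiently transfected HepG2 TRANS multiplex (NR-Gal4 chimeras, GAL4-UAS reporters), 24 h chemical exposure; medium contained 3 nM 6-alpha-fluorotestosterone plus 1.5 nM norgestrel.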
# PGR (gene 5241) [6] = biological target: PGR (gene 5241) (UniProt P06401); assay: TOX21_PR_BLA_Followup_Agonist_ratio: Tox21 HEK293 Progesterone Receptor (PR) Agonism Beta-lactamase Follow-Up Assay, Ratio (AID 2283933)
# PGR (gene 5241), sequence (P06401 whole entry, looked up): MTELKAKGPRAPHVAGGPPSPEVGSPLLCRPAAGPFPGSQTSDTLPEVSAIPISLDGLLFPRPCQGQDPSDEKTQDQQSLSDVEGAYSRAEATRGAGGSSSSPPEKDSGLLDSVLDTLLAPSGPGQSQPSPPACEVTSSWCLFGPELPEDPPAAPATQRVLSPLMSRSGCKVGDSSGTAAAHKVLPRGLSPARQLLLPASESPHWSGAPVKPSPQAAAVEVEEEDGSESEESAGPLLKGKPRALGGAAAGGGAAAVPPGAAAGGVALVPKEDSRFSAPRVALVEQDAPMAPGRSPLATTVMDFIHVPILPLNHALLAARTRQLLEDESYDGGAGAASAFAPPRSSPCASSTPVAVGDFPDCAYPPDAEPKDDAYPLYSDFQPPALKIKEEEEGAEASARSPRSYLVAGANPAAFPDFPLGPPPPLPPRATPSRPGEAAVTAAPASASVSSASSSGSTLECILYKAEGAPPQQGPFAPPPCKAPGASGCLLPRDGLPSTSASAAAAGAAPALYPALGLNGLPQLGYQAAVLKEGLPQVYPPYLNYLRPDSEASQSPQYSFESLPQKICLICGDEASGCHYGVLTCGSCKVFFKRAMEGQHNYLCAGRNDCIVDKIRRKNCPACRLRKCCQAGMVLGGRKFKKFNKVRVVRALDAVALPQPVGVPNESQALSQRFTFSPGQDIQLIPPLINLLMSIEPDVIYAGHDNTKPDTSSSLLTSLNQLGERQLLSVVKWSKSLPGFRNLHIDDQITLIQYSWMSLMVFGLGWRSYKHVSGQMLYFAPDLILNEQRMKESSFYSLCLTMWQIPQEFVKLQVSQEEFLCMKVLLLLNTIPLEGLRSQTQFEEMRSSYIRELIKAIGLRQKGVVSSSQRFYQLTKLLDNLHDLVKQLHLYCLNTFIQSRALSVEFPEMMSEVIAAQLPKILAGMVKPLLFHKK
# Outline: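 Ratio-based beta-lactamase reporter signal after 16 hr compound treatment of PR-UAS-bla HEK293T cells at 37C. Substrate loading lasted 2 hr at room temperature.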
# PGR (gene 5241) [7] = biological target: PGR (gene 5241) (UniProt P06401); assay: TOX21_PR_BLA_Followup_Antagonist_ratio: Tox21 HEK293 Progesterone Receptor (PR) Antagonism Beta-lactamase Follow-Up Assay, Ratio (AID 2283934);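 note: PR-UAS-bla HEK293T cells stimulated with 1 nM R5020 agonist for 16 hr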
# Outline: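 Measured in PR-UAS-bla HEK293T cells co-treated with compound and 1 nM promegestone for 16 hr; beta-lactamase ratio read after 2 h FRET substrate loading, with parallel CellTiter-Glo cytotoxicity.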
# PGR (gene 5241) [8] = biological target: PGR (gene 5241) (UniProt P06401); assay: TOX21_PR_LUC_Followup_Agonist: Tox21 HEK293 Progesterone Receptor (PR) Agonism Luciferase Follow-Up Assay (AID 2283937; active = hit-call score of the fitted dose curve at least 0.9, where 1 is the maximum; inactive = score below 0.9)
# Outline: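 In HEK293 cells stably expressing PR-A with a luciferase reporter, compounds were incubated 16 h at 37C, and induced luminescence was quantified with ONE-Glo, multiplexed with cell viability.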
# PGR (gene 5241) [9] = biological target: PGR (gene 5241) (UniProt P06401); assay: TOX21_PR_LUC_Followup_Antagonist: Tox21 HEK293 Progesterone Receptor (PR) Antagonism Luciferase Follow-Up Assay (AID 2283938);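 note: curve fitted upward as signal gain over DMSO baseline despite antagonist label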
# Outline: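 Luminescence from ONE-Glo reagent, measured after 30 min at room temperature, served as readout. Cells (HEK293 carrying PR-A-luc) had been treated 16 h at 37C with DMSO-dissolved compounds. Activity was fitted against DMSO controls.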
# [10] = TOX21_PR_BLA_Followup_Agonist_viability: Viability Assessment in the Tox21 HEK293 Progesterone Receptor (PR) Agonism Beta-lactamase Follow-Up Assay (AID 2283935);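 note: signal loss means lower viability so actives are cytotoxic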
# Outline: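 Viability is read as CellTiter-Glo luminescence, where loss of signal indicates cytotoxicity. The cells are PR-UAS-bla HEK293T given compounds for 16 hr at 37C and 5% CO2, in the same wells used for the bla readout.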
# [11] = TOX21_PR_BLA_Followup_Antagonist_viability: Viability Assessment in the Tox21 HEK293 Progesterone Receptor (PR) Antagonism Beta-lactamase Follow-Up Assay (AID 2283936);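 note: cells exposed to compound with R5020 agonist for 16 h; hits lower the luminescence signal meaning cytotoxicity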
# Outline: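 PR-UAS-bla HEK293T cells in medium with 2% charcoal-stripped FBS were treated with compounds plus R5020 for 16 hr at 37C. After the beta-lactamase read, CellTiter-Glo was added to the same wells and luminescence read after 30 min at room temperature.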
# [12] = CEETOX_H295R_11DCORT_noMTC: CeeTox H295R High-throughput Steroidogenesis Assay for 11-Deoxycortisol (11DCORT), maximum tolerated concentration (MTC) filtered results only (AID 2283911; active = hit-call score of the fitted dose curve at least 0.9, where 1 is the maximum; inactive = score below 0.9); conditions: actives raise or lower the signal
# Outline: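 H295R, OECD 456-based; 10 uM forskolin 48 h → compound (0.1% DMSO) 48 h → medium extracted, 11DCORT by LC-MS/MS. Gain/loss vs DMSO control, all concentrations kept regardless of MTT viability.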
# [13] = CEETOX_H295R_OHPREG_noMTC: CeeTox H295R High-throughput Steroidogenesis Assay for OH-Pregnenolone (OHPREG), maximum tolerated concentration (MTC) filtered results only (AID 2283912; active = hit-call score of the fitted dose curve at least 0.9, where 1 is the maximum; inactive = score below 0.9); conditions: actives raise or lower the signal
# Outline: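 H295R; 10 uM forskolin 48 h pre-stim; test cpd in DMSO (0.1% final) 48 h; media MTBE-extracted, HPLC-MS/MS for OH-pregnenolone; bidirectional fit vs DMSO; no MTC (MTT) filtering.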
# [14] = CEETOX_H295R_OHPROG_noMTC: CeeTox H295R High-throughput Steroidogenesis Assay for OH-Progesterone (OHPROG), maximum tolerated concentration (MTC) filtered results only (AID 2283914; active = hit-call score of the fitted dose curve at least 0.9, where 1 is the maximum; inactive = score below 0.9); conditions: actives raise or lower the signal
# Outline: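 Medium hormone measured by reverse-phase C18 HPLC with positive electrospray MS/MS after MTBE liquid-liquid extraction. Cells had 48 h forskolin (10 uM) prestimulation, then 48 h chemical dosing. Gain or loss of signal fitted relative to DMSO baseline.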
# [15] = CEETOX_H295R_CORTISOL_noMTC: CeeTox H295R High-throughput Steroidogenesis Assay for Cortisol, maximum tolerated concentration (MTC) filtered results only (AID 2283916; active = hit-call score of the fitted dose curve at least 0.9, where 1 is the maximum; inactive = score below 0.9); conditions: actives raise or lower the signal
# Outline: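 H295R human adrenal cells prestimulated 48 h with 10 uM forskolin, then exposed 48 h to chemical in 0.1% DMSO; cortisol in medium quantified by HPLC-MS/MS; bidirectional fit vs DMSO baseline, concentrations not MTT-filtered for MTC.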
# [16] = CEETOX_H295R_CORTIC_noMTC: CeeTox H295R High-throughput Steroidogenesis Assay for Corticosterone (CORTIC), maximum tolerated concentration (MTC) filtered results only (AID 2283917; active = hit-call score of the fitted dose curve at least 0.9, where 1 is the maximum; inactive = score below 0.9); conditions: actives raise or lower the signal
# Outline: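 Corticosterone secreted into the medium was measured by reverse-phase C18 HPLC with tandem MS after MTBE extraction. Cells (H295R) had 48 h forskolin (10 uM) stimulation before 48 h chemical exposure; gain or loss of signal was fitted relative to DMSO.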
# [17] = CEETOX_H295R_DOC_noMTC: CeeTox H295R High-throughput Steroidogenesis Assay for DOC, maximum tolerated concentration (MTC) filtered results only (AID 2283918; active = hit-call score of the fitted dose curve at least 0.9, where 1 is the maximum; inactive = score below 0.9); conditions: actives raise or lower the signal
# Outline: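 H295R cells prestimulated 48 h with 10 uM forskolin, then exposed 48 h to chemical in 0.1% DMSO. 11-Deoxycorticosterone in medium measured by MTBE extraction and HPLC-MS/MS; bidirectional fit vs DMSO, no MTC filter.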
# [18] = CEETOX_H295R_ESTRADIOL_noMTC: CeeTox H295R High-throughput Steroidogenesis Assay for Estradiol, maximum tolerated concentration (MTC) filtered results only (AID 2283919; active = hit-call score of the fitted dose curve at least 0.9, where 1 is the maximum; inactive = score below 0.9); conditions: actives raise or lower the signal
# Outline: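 Readout: dansyl-derivatized estradiol quantified by LC-MS/MS in medium from H295R cells dosed 48 h (0.1% DMSO) following 48 h forskolin (10 uM) prestimulation. Gain or loss of signal fitted against DMSO; no MTC filtering applied.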
# [19] = CEETOX_H295R_PROG_noMTC: CeeTox H295R High-throughput Steroidogenesis Assay for Progesterone (PROG), maximum tolerated concentration (MTC) filtered results only (AID 2283920; active = hit-call score of the fitted dose curve at least 0.9, where 1 is the maximum; inactive = score below 0.9); conditions: actives raise or lower the signal
# Outline: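 Readout: medium progesterone by MTBE extraction, reverse-phase C18 HPLC, ESI-positive MS/MS. Human H295R cells, 10 uM forskolin pretreatment 48 h, chemical 48 h in 0.1% DMSO. Gain or loss fitted against DMSO baseline.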
# [20] = CEETOX_H295R_ESTRONE_noMTC: CeeTox H295R High-throughput Steroidogenesis Assay for Estrone, maximum tolerated concentration (MTC) filtered results only (AID 2283921; active = hit-call score of the fitted dose curve at least 0.9, where 1 is the maximum; inactive = score below 0.9); conditions: actives raise or lower the signal
# Outline: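 Estrone in spent medium, quantified by tandem MS following dansyl chloride derivatization, after 48 h chemical exposure (0.1% DMSO) of forskolin-prestimulated (10 uM, 48 h) H295R cells; concentrations not MTC-filtered, bidirectional fit against DMSO.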
compound,measurement,setting,value
c1ccc(Nc2ccccc2)cc1,outcome,[1],inactive
same,outcome,[2],inactive
C#CCOC(=O)[C@@H](C)Oc1ccc(Oc2ncc(Cl)cc2F)cc1,outcome,[1],inactive
same,outcome,[2],inactive
O=C(Nc1ccc([N+](=O)[O-])cc1Cl)c1cc(Cl)ccc1O,AC50,[1],0.111 µM (active)
same,outcome,[2],inactive
CCN(Cc1c(F)cccc1Cl)c1c([N+](=O)[O-])cc(C(F)(F)F)cc1[N+](=O)[O-],outcome,[3],inactive
same,outcome,[4],inactive
same,outcome,[5],inactive
same,outcome,[1],inactive
same,outcome,[2],inactive
CCCCOC(=O)[C@@H](C)Oc1ccc(Oc2ccc(C(F)(F)F)cn2)cc1,outcome,[1],inactive
same,outcome,[2],inactive
C#C[C@]1(O)CC[C@H]2[C@@H]3CCC4=CC(=O)CC[C@@H]4[C@H]3CC[C@@]21CC,outcome,[4],inactive
same,AC50,[5],1.44 µM (active)
C[C@]12CC[C@@H]3c4ccc(O)cc4C[C@@H](CCCCCCCCCS(=O)CCCC(F)(F)C(F)(F)F)[C@H]3[C@@H]1CC[C@@H]2O (some centres undefined),outcome,PGR (gene 5241) [6],inactive
same,AC50,PGR (gene 5241) [7],4.06 µM (active)
same,outcome,PGR (gene 5241) [8],inactive
same,AC50,PGR (gene 5241) [9],5.78 µM (active)
CCOC(=O)COc1cc(-n2ncc(C(F)(F)F)c(C)c2=O)c(F)cc1Cl,outcome,[1],inactive
same,outcome,[2],inactive
CCCCCOC(=O)COc1cc(N2C(=O)C3=C(CCCC3)C2=O)c(F)cc1Cl,outcome,[1],inactive
same,outcome,[2],inactive
CC(=O)[C@H]1CC[C@H]2[C@@H]3CCC4=CC(=O)CC[C@]4(C)[C@H]3CC[C@]12C,AC50,[1],84.4 µM (active)
same,AC50,[2],9.92 µM (active)
CCOC(=O)C(C)Oc1ccc(Oc2cnc3cc(Cl)ccc3n2)cc1 (centres undefined),outcome,[1],inactive
same,outcome,[2],inactive
CN(C)C(=O)Nc1ccc(Cl)c(Cl)c1,outcome,[3],inactive
same,outcome,[4],inactive
same,outcome,[5],inactive
CC(C)(c1ccc(O)cc1)c1ccc(O)cc1,outcome,[5],inactive
same,outcome,[1],inactive
same,outcome,[2],inactive
same,outcome,PGR (gene 5241) [6],inactive
same,AC50,PGR (gene 5241) [7],32.9 µM (active)
same,outcome,[10],inactive
same,outcome,[11],inactive
same,outcome,PGR (gene 5241) [8],inactive
same,AC50,PGR (gene 5241) [9],33.3 µM (active)
COC(=O)c1ccccc1C(=O)O,outcome,[12],inactive
same,outcome,[13],inactive
same,outcome,[14],inactive
same,outcome,[15],inactive
same,outcome,[16],inactive
same,outcome,[17],inactive
same,outcome,[18],inactive
same,outcome,[19],inactive
same,outcome,[20],inactive
CCOC(=O)NCCOc1ccc(Oc2ccccc2)cc1,AC50,[1],40.2 µM (active)
same,AC50,[2],34 µM (active)
S=C(S)NCCNC(=S)S.[Mn+2].[S-]C([S-])=NCCN=C([S-])[S-].[Zn+2],outcome,[1],inactive
same,outcome,[2],inactive
CCCCCCC(C)OC(=O)COc1nc(F)c(Cl)c(N)c1Cl (centres undefined),AC50,[1],11.3 µM (active)
same,outcome,[2],inactive
CCCN(CCC)c1c([N+](=O)[O-])cc(C(F)(F)F)c(N)c1[N+](=O)[O-],AC50,[1],31.8 µM (active)
same,AC50,[2],47.8 µM (active)
Oc1ccc(C(c2ccc(O)cc2)C(Cl)(Cl)Cl)cc1,outcome,[5],inactive
same,AC50,[1],50 µM (active)
same,AC50,[2],39.9 µM (active)
CCCCC(CC)COC(=O)c1ccccc1C(=O)O (centres undefined),outcome,[12],inactive
same,outcome,[13],inactive
same,outcome,[14],inactive
same,outcome,[15],inactive
same,outcome,[16],inactive
same,outcome,[17],inactive
same,outcome,[19],inactive
C=CCOC(Cn1ccnc1)c1ccc(Cl)cc1Cl (centres undefined),outcome,[4],inactive
same,outcome,[1],inactive
same,outcome,[2],inactive
CSC(=O)c1cccc2nnsc12,outcome,[5],inactive
same,outcome,[1],inactive
same,outcome,[2],inactive
CCCCOC(=O)C(C)Oc1ccc(Oc2ccc(C(F)(F)F)cn2)cc1 (centres undefined),outcome,[1],inactive
same,outcome,[2],inactive
